Test results taken from PubChem BioAssay AID2810 (NMMLSC, 2010).
In all, about 1,200 compounds went through this assay and about 65 (5%) were called active.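 The calls were made as follows: active = at either tested dose, response and 90th-percentile vesicle-stain brightness of CD8 cells under set limits and under 9% cells vesicle-bound; inactive = the rest.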 The entries come from a sample that favours actives as a whole.

Assay: modulators of CD8 T cell-vesicle binding, confirmation, cherry-picked primary hits, two concentrations (AID 2810);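 also: lower values mean blocking of vesicle binding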;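 as to percent response (vesicle binding): ratio of mean FL2 vesicle stain of CD8+ cells to that row's control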
Settings: 2C CD8+ T cell-vesicle binding, flow cytometry; for double positive events: CD8+/vesicle+ events
[1] = at 15.4 µM, stronger effect = lower value

Compound	double positive events (at 7.7 µM) [%]	double positive events [1] [%]	percent response (vesicle binding) [1]	percent response (vesicle binding) (response, at 7.7 µM) [%]
c1coc(-c2nc3c4c5c(sc4ncn3n2)CCCC5)c1	17.3	13.1	71% (inactive)	187
Nc1nc(SCCO)[nH]c(=O)c1NC(=O)c1ccc(Br)o1	11.9	25.8	393% (inactive)	383
CCOC(=O)C(c1ccccc1)N1CCN(c2ccc(OC)cc2)CC1 (stereo not drawn)	13.2	29.9	388% (inactive)	255
Cc1cc(C)cc(NC(=O)C(=O)NCCCN2CCCC2=O)c1	10	9.4	138% (inactive)	150
COc1ccc(CNc2nnnn2C)cc1	28.6	12.4	192% (inactive)	376
COc1ccc(CN2C(=O)C(C)Nc3ncnc(N4CCN(c5ccccn5)CC4)c32)cc1 (stereo not drawn)	8.2	4.1	33.1% (active)	235
COc1cc(Cl)c(S(=O)(=O)n2cnc(C)c2)cc1Cl	9.6	9.7	141% (inactive)	151
CCCNC(=O)c1nc2ncc(Br)cn2n1	15.3	1	43% (active)	231
CS(=O)(=O)c1cccc(-c2csc(N3CCC(C(N)=O)CC3)n2)c1	18.3	37.8	182% (inactive)	192
O=C(NCc1cccnc1)C(=O)NCC(c1ccco1)N1CCN(c2ccccc2)CC1 (stereo not drawn)	20.2	6.1	135% (inactive)	202
O=C(N/N=C/c1ccc(OCc2ccccc2)cc1)c1cccs1	12.1	18.5	272% (inactive)	428
CC(/C=C/c1ccc(C)o1)=C\C(=O)O	19.1	19.8	196% (inactive)	227
CCC(C)c1ccc(NC(=O)NCc2cccnc2)cc1 (stereo not drawn)	8.6	27.9	260% (inactive)	356
COc1ccc(Cl)cc1NC(=O)/C=C/C(=O)O	13.3	24.2	251% (inactive)	192
Cc1cc(C(=O)NCc2cc(C(=O)O)oc2C)c(C)o1	29.4	14.9	86.2% (inactive)	224
CC(C)(C)NC(=O)CON=C1c2ccccc2-c2ccccc21	8.8	30.6	361% (inactive)	203
Cc1ccc(S(=O)(=O)N2CCN(CCOc3c(Cl)cccc3Cl)CC2)cc1C	28.4	18.9	334% (inactive)	140
CC(=O)Nc1ccccc1OC(C)C(=O)NC(C)c1ccc(F)cc1 (stereo not drawn)	9.2	9	114% (inactive)	420
Cc1ccc(C(=O)Nc2cccc(-c3cn4ccccc4n3)c2)cc1	7.7	10.4	300% (inactive)	439
COc1ccc(NC(=O)CC2C(=O)N(Cc3ccccc3)C(=S)N2CCN2CCOCC2)cc1 (stereo not drawn)	13	0.6	20% (active)	196
Cc1cccc(C(=O)OCC(=O)Nc2ccc3c(c2)OCCO3)c1O	10.2	29.9	717% (inactive)	113

Compound	double positive events (at 7.7 µM) [%]	double positive events [1] [%]	percent response (vesicle binding) [1]	percent response (vesicle binding) (response, at 7.7 µM) [%]
CCCc1nnc(NC(=O)c2ccc(S(=O)(=O)N(C)c3ccccc3OC)cc2)s1	14.9	6	35.7% (active)	216
Cc1c(NC(=S)NC(=O)CCc2ccccc2)c(=O)n(-c2ccccc2)n1C	21.8	30.2	295% (inactive)	278
CCCOc1ccc(C2=CC(=O)C[C@H](c3ccc(OC)cc3)C2)cc1	11	10.3	69.4% (inactive)	126
Cc1ncc([N+](=O)[O-])n1Cc1cccc(F)c1	7.3	11.5	118% (inactive)	274
COC(=O)c1ccc(OC(=O)CS(=O)c2ccccc2[N+](=O)[O-])cc1 (stereo not drawn)	15	3.4	143% (inactive)	395
CCOC(=O)CSc1nnc(-c2ccc(Cl)cc2Cl)o1	16.3	10.1	118% (inactive)	276
CCOC(=O)c1c(O)c2cc(Cl)ccc2n(CC)c1=O	10.9	12	102% (inactive)	127
COc1ccc(C(=O)CSc2nnc(CNC(=O)c3ccc(OC)c(OC)c3)n2C)cc1	7.6	15.6	136% (inactive)	300
O=C(c1ccccc1Cl)N1CCCC(c2nc3c(nnn3Cc3ccccc3)c(=O)[nH]2)C1 (stereo not drawn)	9.2	17.6	132% (inactive)	181
COc1ccc(C2=Nc3cc(C)ccc3OC2)cc1	12.1	2	53.5% (active)	546
COc1ccccc1NS(=O)(=O)c1cc(NC(=O)CNC(=O)c2cc(C)cc(C)c2)ccc1C	21	0.9	39.6% (active)	218
C/C(=N\NC(=O)Cn1cc([N+](=O)[O-])cn1)c1ccco1	23.5	26.1	268% (inactive)	291
CCOC(=O)c1c(C=O)c2ccccc2n1CC	17.9	3	28.6% (active)	287
O=C(c1ccco1)N1CCN(C(c2ccccc2Cl)c2nnnn2Cc2ccco2)CC1 (stereo not drawn)	15.1	6.3	40.7% (active)	456
COc1ccc(/C=C2\SC(N3CCc4ccccc4C3)=NC2=O)cc1OC	22.6	2.9	42% (active)	201
CC1(C)Cc2c(C#N)c(NC3CCCCC3)nc(-c3ccco3)c2CO1	5.9	2.8	33.8% (active)	107
COc1ccc(NCc2nc3ccccc3n2CCOc2ccccc2)cc1	35.8	10.6	221% (inactive)	261
CCCCN(C(=O)CCCc1nc2ccccc2s1)c1c(N)n(CC(C)C)c(=O)[nH]c1=O	14.2	7.8	50.8% (inactive)	386
CCCC(=O)N1CCc2cc(OC)c(OC)cc2C1COc1ccccc1OC (stereo not drawn)	21.6	13.8	128% (inactive)	276
O=C(COc1ccccc1)Nc1cc(S(=O)(=O)N2CCOCC2)ccc1N1CCCC1	28.3	4.1	138% (inactive)	164
Cc1ccc(-n2ncc3c(N4CCCC(C)C4)ncnc32)c(C)c1 (stereo not drawn)	15.4	13.3	312% (inactive)	283
